Rows were chosen to be rich in hits. Some 2.5% of all compounds tested hit in one or more screens of this group.
p53 mut binder – binders of human mutant p53, primary screen, biochemical, small molecule microarray, anti-GST fluorescence. calls only. 17,000 compounds, 0.4% hits. small molecule microarray binding. AID 624136, 2012. mutant tumor protein p53 (GST-tagged), Homo sapiens;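 active = compounds whose four printed spots each glow above background more than chance allows, each with a p-value under 7%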
c-Myc SMM – binders of human c-Myc, primary screen, biochemical, small molecule microarray, anti-His fluorescence; His-c-Myc binding; calls only; Myc proto-oncogene protein (Homo sapiens), P01106; 17,000 compounds, 1.5% hits;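 active = spot fluorescence over background with P-value below 7% in all four replicate spots, showing protein binding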;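 note: score is binary with 100 for all four spots passing and 0 otherwise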
Target sequence (P01106 whole entry, looked up): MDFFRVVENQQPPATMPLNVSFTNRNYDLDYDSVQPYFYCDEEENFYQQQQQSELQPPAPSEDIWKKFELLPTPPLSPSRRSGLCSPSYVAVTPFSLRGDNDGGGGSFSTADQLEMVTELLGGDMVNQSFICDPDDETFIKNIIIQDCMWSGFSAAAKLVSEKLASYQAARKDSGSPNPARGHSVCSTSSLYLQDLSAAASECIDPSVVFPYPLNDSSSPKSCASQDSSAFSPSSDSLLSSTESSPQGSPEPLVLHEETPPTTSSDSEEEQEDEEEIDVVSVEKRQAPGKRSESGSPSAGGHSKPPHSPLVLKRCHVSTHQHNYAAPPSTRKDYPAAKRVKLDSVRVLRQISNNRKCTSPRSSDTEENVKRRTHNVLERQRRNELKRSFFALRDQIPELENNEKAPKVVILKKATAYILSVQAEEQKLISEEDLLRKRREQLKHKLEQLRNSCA
NFkB SMM – binders of NF-kB p50 subunit, primary screen, biochemical, small molecule microarray, anti-His fluorescence | Nuclear factor NF-kappa-B p105 subunit (Homo sapiens), P19838 | anti-His fluorescence binding | calls only | 17,000 compounds, 1.3% hits | AID 624139, 2012;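 active = spot fluorescence over background significantly raised, with a chance value under 7% in all four replicate spots of the compound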;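 note: probe protein is his-tagged human p50 processed subunit at 1 µg/ml; raw spot fluorescence signals with no normalization applied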
STAT3 SMM – STAT3 binders, primary screen, biochemical, small molecule microarray, single point, set 2; Signal transducer and activator of transcription 3 (Homo sapiens), P40763; His-STAT3 binding, anti-His fluorescence; calls only; 17,000 compounds, 0.2% hits; AID 624138, 2012;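 active = compounds whose four printed spots each show fluorescence over background unusually high for their array block, chance value under 7%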
* marks the source's active call; other numbers are inactive results; i = inactive; + = active, no number.

SMILES	p53 mut binder	c-Myc SMM	NFkB SMM	STAT3 SMM
COC(=O)c1c(NC(=O)CSc2nnc3ccccn23)sc(C)c1C	i	i	i	i
C[C@@H]1CN([C@@H](C)CO)C(=O)c2cc(NC(=O)Nc3ccc(C(F)(F)F)cc3)ccc2O[C@@H](C)CCCCO[C@H]1CN(C)Cc1ccc(C(F)(F)F)cc1	i	i	+	i
Cc1noc(C)c1NC(=O)Nc1ccc2c(c1)C(=O)N([C@H](C)CO)C[C@H](C)[C@@H](CN(C)C(=O)C1CCCCC1)OCCCC[C@H](C)O2	i	+	i	i
C[C@@H]1CC[C@]2(C(=O)O)CC[C@]3(C(=O)O)C(=CCC4[C@@]5(C)CC[C@H](O[C@@H]6O[C@@H](C)[C@H](O[C@@H]7O[C@H](CO)[C@@H](O)[C@H](O)[C@H]7O)[C@@H](O)[C@H]6O)C(C)(C)C5CC[C@]43C)C2[C@H]1C (stereo partly specified)	i	i	i	i
C/C=C/C#CC#C[C@@H](O[C@@H]1O[C@H](CO)[C@@H](O)[C@H](O)[C@H]1O)[C@H](O)/C=C/CCCO	i	i	i	i
C[C@@H]1O[C@@H](O[C@H]2[C@H](O[C@H]3CC[C@@]4(C)C(CC[C@]5(C)C4CC=C4C6CC(C)(C)CC[C@]6(C(=O)O[C@@H]6O[C@H](CO[C@@H]7O[C@H](CO)[C@@H](O[C@@H]8O[C@@H](C)[C@H](O)[C@@H](O)[C@H]8O)[C@H](O)[C@H]7O)[C@@H](O)[C@H](O)[C@H]6O)CC[C@]45C)[C@]3(C)CO)OC[C@H](O)[C@@H]2O)[C@H](O)[C@H](O)[C@H]1O (stereo partly specified)	i	i	i	i
C[C@@H]1O[C@@H](O[C@H]2[C@H](O[C@H]3CC[C@@]4(C)C(CC[C@]5(C)C4CC=C4C6CC(C)(C)CC[C@]6(C(=O)O)CC[C@]45C)[C@]3(C)CO)OC[C@H](O)[C@@H]2O)[C@H](O)[C@H](O)[C@H]1O (stereo partly specified)	i	i	+	i
COc1ccccc1CC(CC(=O)O)C(=O)O (stereo unspecified)	i	+	+	i
C[C@H]1CN([C@@H](C)CO)C(=O)c2cccc(NC(=O)NC3CCCCC3)c2O[C@@H]1CN(C)C(=O)Nc1ccc(F)cc1	i	i	i	i
CS(=O)(=O)CCC(C(=O)N1CCCCC1)N1C(=O)c2cc(Cl)c(Cl)cc2C1=O (stereo unspecified)	i	i	i	i
C[C@@H]1CCCCO[C@@H](CN(C)Cc2ccc(C(=O)O)cc2)[C@H](C)CN([C@H](C)CO)C(=O)c2cc(NC(=O)Nc3ccc(C(F)(F)F)cc3)ccc2O1	i	i	+	i
Cn1c(SCC(=O)N2c3ccccc3CCc3ccccc32)nnc1-c1ccc(Cl)cc1Cl	i	i	i	i
C[C@H]1CCCCO[C@H](CN(C)C(=O)Nc2ccc(C(F)(F)F)cc2)[C@@H](C)CN([C@@H](C)CO)C(=O)c2cc(NS(C)(=O)=O)ccc2O1	i	+	+	+
O=C1c2ccccc2C(=O)N1OS(=O)(=O)c1cccc2cccnc12	i	i	i	i
COCCOC(=O)N1C(=O)[C@@]2(c3ccccc31)[C@H](C(=O)N1CCN(c3ncccn3)CC1)[C@H]1C(=O)O[C@H](c3ccccc3)[C@H](c3ccccc3)N1[C@@H]2c1ccc(OCCO)cc1	i	i	i	i
[N-]=[N+]=NCc1ccccc1C[C@@]1(C(=O)N2CCOCC2)N=C(c2ccc(OCCCO)cc2)O[C@@H]1c1ccccc1	i	i	i	i
O=C(Nc1ccccc1)C1=C[C@H](c2ccc(C(F)(F)F)cc2)C[C@H](OCCCCO)O1	i	i	i	i
CC1CC[C@@]2(OC1)O[C@H]1CC3C4CC=C5C[C@@H](O[C@@H]6O[C@H](CO)[C@@H](O)[C@H](O)[C@H]6O)CC[C@]5(C)C4CC[C@]3(C)[C@@]1(O)[C@@H]2C (stereo partly specified)	i	i	+	i
C[C@@H]1CCCCO[C@H](CN(C)C(=O)c2ccccc2)[C@H](C)CN([C@@H](C)CO)C(=O)c2cc(NC(=O)Nc3ccc(F)cc3)ccc2O1	i	i	+	i
C[C@@H]1CN([C@H](C)CO)C(=O)c2cccc(NC(=O)Nc3ccc(C(F)(F)F)cc3)c2O[C@H]1CN(C)CC1CC1	i	i	i	+
O=C1O[C@H](c2ccccc2)[C@H](c2ccccc2)N2[C@H]1[C@@H](C(=O)N1CCCCCCC1)[C@]1(C(=O)Nc3ccc(C#CC4=CCCCC4)cc31)[C@H]2c1ccccc1OCCO	+	+	+	i
OC1c2ccccc2-c2c3c(cc4c2C1NCC4)OCO3 (stereo unspecified)	i	+	+	i
COCCOC(=O)N1C(=O)[C@@]2(c3cc(C#CC4=CCCCC4)ccc31)[C@H](C(=O)N1CCN(c3ncccn3)CC1)[C@H]1C(=O)O[C@H](c3ccccc3)[C@H](c3ccccc3)N1[C@@H]2c1ccccc1OCCO	i	i	+	i
C[C@H](CO)N1C[C@H](C)[C@@H](CN(C)CC2CCCCC2)Oc2ccc(NC(=O)Nc3ccc4c(c3)OCO4)cc2C1=O	+	+	+	i
C[C@@H]1CN([C@@H](C)CO)C(=O)c2cc(NC(=O)c3ccncc3)ccc2O[C@@H](C)CCCCO[C@H]1CN(C)C(=O)Nc1cccc2ccccc12	i	+	+	i
O=C(OCc1ccc(-c2cccc(Cl)c2Cl)o1)c1cccnc1	i	i	i	i
C=CC(C)(O)CC/C=C(\C)C(=O)OC1C(CO)OC(OC2OC=CC3(O)C(OC(=O)C4=COC(OC5OC(CO)C(O)C(O)C5O)C5C(C)CCC45)C4OC4(C)C23)C(O)C1O (stereo unspecified)	i	i	i	i
Cn1c(S(=O)(=O)CC(N)=O)nc2ccccc21	i	i	i	i
CCC(Sc1nnc(-c2ccc(NC(C)=O)cc2)n1C)C(=O)Nc1ccc(Cl)cc1 (stereo unspecified)	i	i	i	i

Bioassay records as filed in PubChem.
